Measured values taken from PubChem BioAssay AID1159580 (chemical genetic matrix, 2015).
In all, about 5,500 compounds went through this assay and about 2,000 (36%) were called active. About 18% were inconclusive and are not listed. Cut-off read from the data, not from the text of the source: active = normalized growth mostly below about 0.91 (no sharp cut-off); inconclusive = no clear call, values can overlap the other calls; inactive = mostly above about 0.92. This is one part of the list.

Experiment: chemical genetic growth profiling, strain panel (AID 1159580);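 note: tested at 20 µM; growth read once vehicle control cultures reached saturation at 30 °C; 1 = growth at the plate median or of vehicle wells; lower values mean less growth of the strain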
Conditions: growth OD

Measured: normalized growth

COC1=CC23CCCN2CCc2cc4c(cc2C3C1O)OCO4 (centres undefined)
inactive: S. cerevisiae deletion strains, locus YJL187C, strain SWE1, active compounds read low 1.02 | S. cerevisiae deletion strains, locus YJR043C, strain POL32, active compounds read low 0.999 | S. cerevisiae deletion strains, locus YJR066W, strain TOR1, active compounds read low 0.92 | S. cerevisiae deletion strains, locus YJR075W, strain HOC1, active compounds read low 1.01 | S. cerevisiae deletion strains, locus YKL009W, strain mrt4, active compounds read low 1.01 | S. cerevisiae deletion strains, locus YKL068W, active compounds read low 1 | S. cerevisiae deletion strains, locus YKL085W, strain MDH1 (second series), active compounds read low 1.01 | S. cerevisiae deletion strains, locus YKL085W, strain MDH1, active compounds read low 1.01 | S. cerevisiae deletion strains, locus YKL160W, strain elf1, active compounds read low 1.02 | S. cerevisiae deletion strains, locus YKL190W, strain CNB1, active compounds read low 1 | S. cerevisiae deletion strains, locus YKR001C, strain vps1, active compounds read low 1.01 | S. cerevisiae deletion strains, locus YKR026C, strain gcn3, active compounds read low 1.02 | S. cerevisiae deletion strains, locus YKR091W, strain srl3, active compounds read low 1.02 | S. cerevisiae deletion strains, locus YLL001W, strain dnm1, active compounds read low 1.02 | S. cerevisiae deletion strains, locus YLL026W, active compounds read low 1.02 | S. cerevisiae deletion strains, locus YLL041C, strain sdh2, active compounds read low 1.02 | S. cerevisiae deletion strains, locus YLR027C, strain aat2, active compounds read low 1.01 | S. cerevisiae deletion strains, locus YLR039C, strain RIC1, active compounds read low 1.04 | S. cerevisiae deletion strains, locus YLR058C, strain SHM2, active compounds read low 1 | S. cerevisiae deletion strains, locus YLR102C, strain apc9, active compounds read low 1 | S. cerevisiae deletion strains, locus YLR113W, strain HOG1, active compounds read low 0.959 | S. cerevisiae deletion strains, locus YLR221C, strain rsa3, active compounds read low 1.03 | S. cerevisiae deletion strains, locus YLR258W, strain gsy2, active compounds read low 1.02 | S. cerevisiae deletion strains, locus YLR262C, strain YPT6 (second series), active compounds read low 1.04 | S. cerevisiae deletion strains, locus YLR262C, strain YPT6, active compounds read low 1.04 | S. cerevisiae deletion strains, locus YLR268W, strain sec22, active compounds read low 1.02 | S. cerevisiae deletion strains, locus YLR320W, strain mms22, active compounds read low 1.05 | S. cerevisiae deletion strains, locus YLR330W, strain CHS5, active compounds read low 1 | S. cerevisiae deletion strains, locus YLR342W, strain FKS1 (second series), active compounds read low 0.997 | S. cerevisiae deletion strains, locus YLR342W, strain FKS1, active compounds read low 1.02 | S. cerevisiae deletion strains, locus YLR357W, strain rsc2, active compounds read low 1.06 | S. cerevisiae deletion strains, locus YLR370C, strain arc18, active compounds read low 1.03 | S. cerevisiae deletion strains, locus YLR371W, strain rom2, active compounds read low 1.01 | S. cerevisiae deletion strains, locus YLR384C, strain iki3, active compounds read low 1.02 | S. cerevisiae deletion strains, locus YLR418C, strain cdc73, active compounds read low 0.992 | S. cerevisiae deletion strains, locus YML016C, strain PPZ1, active compounds read low 1 | S. cerevisiae deletion strains, locus YML032C, strain rad52, active compounds read low 0.98 | S. cerevisiae deletion strains, locus YML120C, strain ndi1, active compounds read low 1.02 | S. cerevisiae deletion strains, locus YML124C, strain tub3, active compounds read low 1 | S. cerevisiae deletion strains, locus YMR058W, strain fet3, active compounds read low 1.03 | S. cerevisiae deletion strains, locus YMR078C, strain ctf18, active compounds read low 1.01 | S. cerevisiae deletion strains, locus YMR125W, strain sto1, active compounds read low 1.04 | S. cerevisiae deletion strains, locus YMR129W, active compounds read low 1.02 | S. cerevisiae deletion strains, locus YMR205C, strain PFK2, active compounds read low 1.05 | S. cerevisiae deletion strains, locus YMR223W, strain ubp8, active compounds read low 1.01 | S. cerevisiae deletion strains, locus YMR231W, strain pep5, active compounds read low 1.02 | S. cerevisiae deletion strains, locus YMR307W, strain GAS1, active compounds read low 0.984 | S. cerevisiae deletion strains, locus YNL067W, strain RPL9B, active compounds read low 0.99 | S. cerevisiae deletion strains, locus YNL071W, strain lat1, active compounds read low 1.02 | S. cerevisiae deletion strains, locus YNL183C, strain NPR1, active compounds read low 0.926 | S. cerevisiae deletion strains, locus YNL209W, strain ssb2, active compounds read low 1.02 | S. cerevisiae deletion strains, locus YNL233W, strain BNI4, active compounds read low 0.989 | S. cerevisiae deletion strains, locus YNL248C, strain rpa49, active compounds read low 1.04 | S. cerevisiae deletion strains, locus YNL250W, strain rad50, active compounds read low 1.01 | S. cerevisiae deletion strains, locus YNL271C, strain bni1, active compounds read low 1.01 | S. cerevisiae deletion strains, locus YNL298W, strain CLA4, active compounds read low 1.01 | S. cerevisiae deletion strains, locus YNL307C, strain MCK1, active compounds read low 1.01 | S. cerevisiae deletion strains, locus YNL322C, strain KRE1 (second series), active compounds read low 1.02 | S. cerevisiae deletion strains, locus YNR049C, strain mso1, active compounds read low 1.05 | S. cerevisiae deletion strains, locus YNR052C, strain pop2, active compounds read low 1 | S. cerevisiae deletion strains, locus YOL012C, strain htz1 0.879 | S. cerevisiae deletion strains, locus YOL147C, strain pex11, active compounds read low 1.01 | S. cerevisiae deletion strains, locus YOR001W, strain rrp6, active compounds read low 1.04 | S. cerevisiae deletion strains, locus YOR061W, strain CKA2, active compounds read low 1.01 | S. cerevisiae deletion strains, locus YOR069W, strain VPS5, active compounds read low 1.01 | S. cerevisiae deletion strains, locus YOR070C, strain gyp1, active compounds read low 1.02 | S. cerevisiae deletion strains, locus YOR080W, strain dia2, active compounds read low 1.03 | S. cerevisiae deletion strains, locus YOR083W, strain WHI5, active compounds read low 1.03 | S. cerevisiae deletion strains, locus YOR106W, strain vam3, active compounds read low 1.03 | S. cerevisiae deletion strains, locus YOR136W, strain idh2, active compounds read low 1.01 | S. cerevisiae deletion strains, locus YOR144C, strain elg1, active compounds read low 1.01 | S. cerevisiae deletion strains, locus YOR184W, strain ser1, active compounds read low 0.999 | S. cerevisiae deletion strains, locus YOR231W, strain MKK1, active compounds read low 0.972 | S. cerevisiae deletion strains, locus YOR265W, strain rbl2, active compounds read low 1.05 | S. cerevisiae deletion strains, locus YOR270C, strain vph1, active compounds read low 1.09 | S. cerevisiae deletion strains, locus YOR290C, strain snf2, active compounds read low 1 | S. cerevisiae deletion strains, locus YOR316C, strain cot1, active compounds read low 1.01 | S. cerevisiae deletion strains, locus YPL051W, strain arl3, active compounds read low 1.02 | S. cerevisiae deletion strains, locus YPL055C, strain LGE1, active compounds read low 0.999 | S. cerevisiae deletion strains, locus YPL078C, strain atp4, active compounds read low 1.03 | S. cerevisiae deletion strains, locus YPL106C, strain sse1, active compounds read low 1.03 | S. cerevisiae deletion strains, locus YPL240C, strain hsp82, active compounds read low 1.02 | S. cerevisiae deletion strains, locus YPL256C, strain CLN2, active compounds read low 0.949 | S. cerevisiae deletion strains, locus YPR119W, strain clb2, active compounds read low 1 | S. cerevisiae deletion strains, locus YPR141C, strain kar3, active compounds read low 1.01 | S. cerevisiae deletion strains, locus YPR163C, strain tif3, active compounds read low 1.01 | S. cerevisiae deletion strains, locus YPR167C, strain met16, active compounds read low 0.998 | S. cerevisiae deletion strains, strain wtn01, active compounds read low 1.02 | S. cerevisiae strains, strain wild type, active compounds read low 1
